# Results taken from publication PMC5540273 (PLoS ONE, 2017).
# Several values for one entry are separate records, joined by “and”; a condition that tells them apart may be missing. Identical values can stand only once. Like-named read-outs stand apart in the source and are kept apart here.
# Assays:
# [1] = tested on: EPHA4; conditions: n = 1
# [2] = tested on: EPHA5; conditions: concentration: 1 μM, replicates: in singlicate; n = 1
# [3] = tested on: EPHA6; conditions: n = 1
# [4] = tested on: EPHA7; conditions: n = 1
# [5] = tested on: EPHA8; conditions: n = 1
# [6] = tested on: EPHB1; conditions: n = 1
# [7] = tested on: EPHB2; conditions: concentration: 1 μM, replicates: in singlicate; n = 1
# [8] = tested on: EPHB3; conditions: n = 1
# [9] = tested on: EPHB4; conditions: n = 1
# [10] = tested on: EPHB6; conditions: n = 1
# [11] = tested on: ERBB2; conditions: n = 1
# [12] = tested on: ERBB3; conditions: concentration: 1 μM, replicates: in singlicate; n = 1
# [13] = tested on: ERBB4; conditions: n = 1
# [14] = tested on: T1, ERK1; conditions: concentration: 1 μM, replicates: in singlicate; n = 1
# T1 construct: gene MAPK3
# [15] = tested on: T2, ERK2; conditions: concentration: 1 μM, replicates: in singlicate; n = 1
# T2 construct: gene MAPK1
# [16] = tested on: T3, ERK3; conditions: n = 1
# T3 construct: gene MAPK6
# [17] = tested on: T4, ERK4; conditions: n = 1
# T4 construct: gene MAPK4
# [18] = tested on: T5, ERK5; conditions: concentration: 1 μM, replicates: in singlicate; n = 1
# T5 construct: gene MAPK7
# [19] = tested on: T6, ERK8; conditions: concentration: 1 μM, replicates: in singlicate; n = 1
# T6 construct: gene MAPK15
# [20] = tested on: ERN1; conditions: n = 1
# [21] = concentration: 1 μM, replicates: in singlicate
# [22] = concentration: 1 μM,replicates: in singlicate, 1 µM
# 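Further: KINOMEscan kinase panel screen.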
compound,measurement,setting,value
Fc1cc(Cl)ccc1Nc1ccnc2cc(I)ccc12 [GW551191],%Inh,[1]; [21],13%
same,%Inh,[2],0%
same,%Inh,[3]; [21],34%
same,%Inh,[4]; [21],6%
same,%Inh,[5]; [21],44%
same,%Inh,[6]; [21],32%
same,%Inh,[7],25%
same,%Inh,[8]; [21],17%
same,%Inh,[9]; [21],15%
same,%Inh,[10]; [21],53%
same,%Inh,[11]; [21],32%
same,%Inh,[12],31%
same,%Inh,[13]; [21],30%
same,%Inh,[14],0%
same,%Inh,[15],0%
same,%Inh,[16]; [21],5%
same,%Inh,[17]; [21],24%
same,%Inh,[18],0%
same,%Inh,[19],0%
same,%Inh,[20]; [21],2%
CSc1nn2c(=O)cc(N3CCOCC3)nc2n1Cc1cccc(C(F)(F)F)c1C [GSK2363608],%Inh,[1]; [22],2% and 23%
same,%Inh,[2],0%
same,%Inh,[3]; [22],0% and 12%
same,%Inh,[4]; [22],8% and 6%
same,%Inh,[5]; [22],0% and 18%
same,%Inh,[6]; [22],0% and 9%
same,%Inh,[7],0%
same,%Inh,[8]; [22],3% and 28%
same,%Inh,[9]; [22],13% and 17%
same,%Inh,[10]; [22],29% and 12%
same,%Inh,[11]; [22],0% and 10%
same,%Inh,[12],0%
same,%Inh,[13]; [22],28% and 37%
same,%Inh,[14],0%
same,%Inh,[15],0%
same,%Inh,[16]; [22],7% and 0%
same,%Inh,[17]; [22],54% and 22%
same,%Inh,[18],0%
same,%Inh,[19],0%
same,%Inh,[20]; [22],3% and 1%
Cn1ccc2ncnc(Oc3ccc(Nc4nc5ccccc5[nH]4)cc3)c21,%Inh,[1]; [21],12%
same,%Inh,[2],0%
same,%Inh,[3]; [21],4%
same,%Inh,[4]; [21],0%
same,%Inh,[5]; [21],0%
same,%Inh,[6]; [21],0%
same,%Inh,[7],0%
same,%Inh,[8]; [21],0%
same,%Inh,[9]; [21],1%
same,%Inh,[10]; [21],0%
same,%Inh,[11]; [21],3%
same,%Inh,[12],0%
same,%Inh,[13]; [21],0%
same,%Inh,[14],0%
same,%Inh,[15],2%
same,%Inh,[16]; [21],0%
same,%Inh,[17]; [21],0%
same,%Inh,[18],0%
same,%Inh,[19],0%
same,%Inh,[20]; [21],0%
NC(=O)c1nnc2ccccc2c1N,%Inh,[1]; [21],1%
same,%Inh,[2],10%
same,%Inh,[3]; [21],0%
same,%Inh,[4]; [21],0%
same,%Inh,[5]; [21],0%
same,%Inh,[6]; [21],0%
same,%Inh,[7],13%
same,%Inh,[8]; [21],0%
same,%Inh,[9]; [21],19%
same,%Inh,[10]; [21],9%
same,%Inh,[11]; [21],22%
same,%Inh,[12],45%
same,%Inh,[13]; [21],4%
same,%Inh,[14],0%
same,%Inh,[15],18%
same,%Inh,[16]; [21],0%
same,%Inh,[17]; [21],2%
same,%Inh,[18],5%
same,%Inh,[19],0%
same,%Inh,[20]; [21],22%
Cc1ccc(NC(=O)Nc2cc(C(C)(C)C)nn2-c2ccccc2)cc1 [GSK1014915],%Inh,[1]; [21],24%
same,%Inh,[2],0%
same,%Inh,[3]; [21],28%
same,%Inh,[4]; [21],9%
same,%Inh,[5]; [21],25%
same,%Inh,[6]; [21],14%
same,%Inh,[7],0%
same,%Inh,[8]; [21],20%
same,%Inh,[9]; [21],12%
same,%Inh,[10]; [21],19%
same,%Inh,[11]; [21],36%
same,%Inh,[12],10%
same,%Inh,[13]; [21],0%
same,%Inh,[14],0%
same,%Inh,[15],0%
same,%Inh,[16]; [21],7%
same,%Inh,[17]; [21],26%
same,%Inh,[18],0%
same,%Inh,[19],52%
same,%Inh,[20]; [21],0%
CC(=O)Nc1nc2cnc(Nc3cc(NC(=O)c4cccc(CCC#N)c4)ccc3C)nc2s1,%Inh,[1]; [21],16%
same,%Inh,[2],6%
same,%Inh,[3]; [21],27%
same,%Inh,[4]; [21],10%
same,%Inh,[5]; [21],16%
same,%Inh,[6]; [21],6%
same,%Inh,[7],24%
same,%Inh,[8]; [21],14%
same,%Inh,[9]; [21],19%
same,%Inh,[10]; [21],45%
same,%Inh,[11]; [21],6%
same,%Inh,[12],7%
same,%Inh,[13]; [21],14%
same,%Inh,[14],0%
same,%Inh,[15],21%
same,%Inh,[16]; [21],4%
same,%Inh,[17]; [21],3%
same,%Inh,[18],3%
same,%Inh,[19],0%
same,%Inh,[20]; [21],0%
CC(C)(C)c1ccc(C(=O)Nc2cn3cc(-c4cccnc4)ccc3n2)cc1,%Inh,[1]; [21],25%
same,%Inh,[2],13%
same,%Inh,[3]; [21],29%
same,%Inh,[4]; [21],4%
same,%Inh,[5]; [21],8%
same,%Inh,[6]; [21],19%
same,%Inh,[7],4%
same,%Inh,[8]; [21],26%
same,%Inh,[9]; [21],16%
same,%Inh,[10]; [21],28%
same,%Inh,[11]; [21],34%
same,%Inh,[12],0%
same,%Inh,[13]; [21],1%
same,%Inh,[14],0%
same,%Inh,[15],18%
same,%Inh,[16]; [21],14%
same,%Inh,[17]; [21],23%
same,%Inh,[18],20%
same,%Inh,[19],16%
same,%Inh,[20]; [21],12%
Cl.NC(=O)c1cccc(Nc2nccc(Nc3ccc(Oc4cccc(Cl)c4)c(Cl)c3)n2)c1 [GW659008],%Inh,[1]; [21],3%
same,%Inh,[2],0%
same,%Inh,[3]; [21],0%
same,%Inh,[4]; [21],3%
same,%Inh,[5]; [21],19%
same,%Inh,[6]; [21],0%
same,%Inh,[7],0%
same,%Inh,[8]; [21],0%
same,%Inh,[9]; [21],16%
same,%Inh,[10]; [21],68%
same,%Inh,[11]; [21],79%
same,%Inh,[12],82%
same,%Inh,[13]; [21],55%
same,%Inh,[14],3%
same,%Inh,[15],0%
same,%Inh,[16]; [21],15%
same,%Inh,[17]; [21],0%
same,%Inh,[18],61%
same,%Inh,[19],0%
same,%Inh,[20]; [21],19%
COC(=O)c1c(-c2ccccc2)c2cc(OC)ccc2c(=O)n1Cc1ccccc1,%Inh,[1]; [21],35%
same,%Inh,[2],1%
same,%Inh,[3]; [21],43%
same,%Inh,[4]; [21],0%
same,%Inh,[5]; [21],1%
same,%Inh,[6]; [21],0%
same,%Inh,[7],23%
same,%Inh,[8]; [21],35%
same,%Inh,[9]; [21],27%
same,%Inh,[10]; [21],0%
same,%Inh,[11]; [21],9%
same,%Inh,[12],11%
same,%Inh,[13]; [21],0%
same,%Inh,[14],0%
same,%Inh,[15],17%
same,%Inh,[16]; [21],0%
same,%Inh,[17]; [21],14%
same,%Inh,[18],13%
same,%Inh,[19],0%
same,%Inh,[20]; [21],17%
O=C(Nc1n[nH]c2nc(-c3nccs3)c(Br)cc12)C1CC1 [SB-742251],%Inh,[1]; [21],24%
same,%Inh,[2],1%
same,%Inh,[3]; [21],32%
same,%Inh,[4]; [21],18%
same,%Inh,[5]; [21],35%
same,%Inh,[6]; [21],0%
same,%Inh,[7],15%
same,%Inh,[8]; [21],29%
same,%Inh,[9]; [21],17%
same,%Inh,[10]; [21],59%
same,%Inh,[11]; [21],2%
same,%Inh,[12],19%
same,%Inh,[13]; [21],0%
same,%Inh,[14],0%
same,%Inh,[15],11%
same,%Inh,[16]; [21],14%
same,%Inh,[17]; [21],16%
same,%Inh,[18],0%
same,%Inh,[19],84%
same,%Inh,[20]; [21],0%
